Shown are actives, neighbours in structure and some others; about 1.2% of the full set was active somewhere.
RecA intein inh – inhibitors of M. tuberculosis RecA intein splicing; P9WHJ3; 0.75% of 290,000 active; cell-free RecA intein splicing, fluorescence; inhibition, % (no concentration beside the values); in the data active = inhibition above about 30%;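 note: 0% = vehicle wells and 100% = reference inhibitor control wells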
Rv3671c inh – inhibits the M. tuberculosis serine protease Rv3671c; P9WHR9; inhibition, % at 5.96 µM; 0.048% of 320,000 active; in the data active = inhibition above about 38%;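 note: extracellular domain of Rv3671c used as enzyme; 0% = enzyme with DMSO and 100% = no enzyme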
CCHF vOTU inh-1 – CCHFV vOTU protease inhibition. Pep-AMC fluorescence. inhibition, % at 11.5 µM. 0.55% of 370,000 active. AID 651958; note: 0% = vehicle wells with enzyme and 100% = no enzyme wells
Mtb bLac sens – beta-lactam sensitization of Mtb H37Rv; M. tuberculosis H37Rv growth with meropenem, percent inhibition; inhibition, % at 25 µM; 0.27% of 330,000 active; call rule not given here;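 note: growth measured after seven days incubation then overnight dye step; 0% = bacteria only wells and 100% = bacteria with antibiotic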
Mtb UGM inh – inhibitors of M. tuberculosis UDP-galactopyranose mutase; P9WIQ1; purified UGM, fluorescence polarization probe displacement; inhibition, % at 10 µM; 0.06% of 320,000 active; in the data active = inhibition above about 10%, passing the limit was not always enough
GFP chromo cs – counter-screen GFP chromophore formation inhibition | EC50, µM | shares compounds with RecA intein inh | cell-free GFP chromophore formation, fluorescence | AID 434968 | 83% of 2,100 active; call rule not given here
Rv3671c cf – confirmation of M. tuberculosis Rv3671c protease inhibitors; shares compounds with Rv3671c inh; inhibition, % at 5.96 µM; 40% of 140 active; AID 2761; in the data active = inhibition above about 38%
DNA intercalat – intercalates into DNA, flagged in counter-screen. AID 463198. AC50, µM. shares compounds with Mtb UGM inh. acridine orange-DNA binding, fluorescence polarization. 60% of 35 active;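 active = fitted AC50 no greater than ten times the top concentration tested, cut at about 17 µM in these data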
CCHF vOTU inh-2 – CCHFV vOTU protease inhibition, confirmation | shares compounds with CCHF vOTU inh-1 | Recombinant CCHFV vOTU, Pep-AMC fluorescence | inhibition, % at 11.5 µM | 17% of 1,900 active
Numbers without * were called inactive; x = not tested or not shown. Cut-off read from the data, not from the text of the source, unless noted: active = inhibition above about 30%; inactive = the rest.

SMILES | RecA intein inh | Rv3671c inh | CCHF vOTU inh-1 | Mtb bLac sens | Mtb UGM inh | GFP chromo cs | CCHF vOTU inh-2 | others
OC(c1ccccc1)(c1ccccc1)C1CCN(CCCOc2ccc(C(F)(F)F)cc2)CC1 | x | x | 24 | x | x | x | x
COc1ccc(C(c2c(C)n(C)n(-c3ccccc3)c2=O)c2c(C)n(C)n(-c3ccccc3)c2=O)cc1OC | x | 0 | -9 | -1 | 4 | x | x
Cc1cccc(OCC(C)CN2CCC(C(O)(c3ccccc3)c3ccccc3)CC2)c1 (stereo unspecified) | x | x | 23 | x | x | x | x
CC1OC(Nc2cccc3ccccc23)C(O)C(O)C1O (stereo unspecified) | 46* | -24 | 65* | 92 | 0 | >38 | -34
O=C(N[C@H]1C[C@@H]2O[C@H](CO)CC[C@@H]2O[C@@H]1CCc1ccc(-c2cccnc2)cc1)c1cccc(F)c1 | x | x | 0 | x | x | x | x
Cc1ccc(NC2=C(NC(=O)c3ccccc3)C(=O)c3ccccc3C2=O)cc1Cl | 70* | -69 | 51* | 88 | -1 | 6.4* | 42*
C[n+]1c2ccccc2nc2ccc(NCCO)cc21 | 64* | 43* | 91* | 99 | 0 | 12* | 81* | Rv3671c cf=42*
O=C(c1ccc(F)cc1Cl)N1CCCC(c2nc(-c3cccs3)no2)C1 (stereo unspecified) | x | x | 2 | x | x | x | x
CCOc1cc(/C=C2/C(=O)N(c3ccccc3)N=C2C)ccc1OC(=O)c1ccco1 | 78* | -211 | 68* | 90 | -1 | 2.7* | -2
CC(C)[C@H]1Cn2nnc(-c3ccccc3)c2Cn2c3ccccc3c(=O)n21 | x | x | -1 | x | x | x | x
CC1(C)CC(=O)C=C(C#CC2CC2)C1 | x | x | 0 | x | x | x | x
CC1=NN(c2ccc(C(=O)O)cc2)C(=O)/C1=C\c1ccc(OC(=O)c2cccs2)cc1 | 93* | -195 | 55* | 98 | 2 | 2.6* | 7
COc1ccc(OCc2cc(C(=O)NC3CCOC(C)(C)C3)no2)c2ccccc12 (stereo unspecified) | 54* | -30 | 43* | 3 | -1 | 12* | 22
COC(=O)[C@]12C[C@H](CC(=O)N3CCCC3)C(=O)N(Cc3ccc4c(c3)OCO4)C1=C[C@H](C(C)C)O[C@@H]2C1CC1 | x | x | 5 | x | x | x | x
COc1cc2c(cc1OC)-c1c(OC)c(OC)cc3c1[C@H](C2)N(C)CC3 | 34* | -23 | 89* | -1 | 0 | 22* | 79*
Nn1cnnc1N/N=C/c1ccc(Cl)c([N+](=O)[O-])c1 | 59* | -144 | 99* | -5 | 2 | 25* | 10
COc1ccccc1NC(=O)Nc1cccc(C(=O)O)c1 | -1 | 7 | 0 | 3 | 2 | x | x
C=CCN1C(=O)[C@@H](CC(=O)NCc2cccc3ccccc23)[C@]2(C(=O)OC)CCCCC=C12 | x | x | 7 | x | x | x | x
O=S(=O)(NCc1ccccc1)c1ccc(Cl)cc1 | -3 | 0 | -15 | 9 | 0 | x | x
COc1cc(/C=C2/C(=O)N(c3ccc([N+](=O)[O-])cc3)N=C2N2CCOCC2)ccc1O | 46* | -182 | 115* | 76 | 2 | 23* | 8
CNc1ccc2nc3ccccc3[n+](C)c2c1 | 45* | 107* | 102* | 99 | 2 | 17* | 79* | Rv3671c cf=82*
COc1ccc(S[C@]2(C(=O)N3CCN(c4ncccn4)CC3)CC(=O)N(C(=O)c3ccccc3)[C@@H]2c2ccc(OC)cc2)cc1 | x | x | -4 | x | x | x | x
CC(=O)C(=Cc1ccc(C(=O)O)cc1)C(C)=O | -2 | 0 | 9 | 1 | 1 | x | x
COc1ccc(C(C(=O)NC2CCCCC2)N(CC2CCCO2)C(=O)C2COc3ccccc3O2)cc1OC (stereo unspecified) | 0 | -7 | -2 | 8 | 3 | x | x
COc1ccc(/C=C2/C(=O)N(c3ccccc3)N=C2C)cc1Br | 45* | -246 | 74* | 3 | 2 | 8* | 0
SMILES | RecA intein inh | Rv3671c inh | CCHF vOTU inh-1 | Mtb bLac sens | Mtb UGM inh | GFP chromo cs | CCHF vOTU inh-2 | others
O=C(N/N=C/c1ccc([N+](=O)[O-])o1)c1cn(-c2ccccc2)nc1-c1ccc(Cl)cc1 | 5 | -9 | -4 | 13 | -1 | x | x
O=S(=O)(Nc1cc2nc3ccccc3nc2n1Cc1ccccc1)c1ccc(Cl)cc1 | 60* | -231 | 111* | -1 | -2 | 6.3* | 67*
COc1ccccc1N1CCN(C2CCCN(C(=O)CC(F)(F)F)C2)CC1 (stereo unspecified) | -1 | -8 | -8 | -5 | -3 | x | x
CCOC(=O)Cn1cc(CN2C(C(=O)OC)CN(Cc3ccccc3)CCS2(=O)=O)nn1 (stereo unspecified) | x | x | -8 | x | x | x | x
CC(=O)c1cc(O)c2ccccc2c1O | 70* | -41 | 37* | 4 | -1 | 6.9* | -9
O=c1c2ccccc2nc(/C=C/c2ccccc2)n1CCCO | 0 | -7 | 20 | 6 | -1 | x | x
Cc1ccc(O)c(N=CC2=C(O)c3ccccc3C2=O)c1 | 87* | -15 | 31* | 22 | 1 | 3.4* | 10
O=C1C2=C(c3ccccc31)[N+](=O)C1CCCCC1N2[O-] (stereo unspecified) | 82* | -12 | 57* | 5 | 3 | 7.9* | 29
Cc1ccc(C)c(S(=O)(=O)Nc2ccc(O)c3ccccc23)c1 | 95* | -13 | 62* | 7 | 1 | 0.23* | -8
CCN1CCN(Cc2ccc(NC(=O)c3cccc(-c4ccc5nc(NC(=O)C6CC6)sc5n4)c3)cc2C(F)(F)F)CC1 | x | x | 12 | x | x | x | x
CCO/C=C1/C(=O)N(Cc2ccccc2)C(=O)c2ccccc21 | 36* | -104 | 95* | 2 | -2 | >12 | 108*
Cc1ccc(S(=O)(=O)Nc2ccc(O)c3ccccc23)c(C)c1 | 97* | x | 66* | 4 | 0 | 0.23* | -19
CCOC(=O)c1c(CSC(=N)N)n(-c2ccc(C)cc2)c2cc(Br)c(OC(C)=O)cc12 | 70* | -5 | 46* | 39 | -1 | 7.9* | -2
COc1ccc2noc3c2c1C(=O)c1ccccc1-3 | 60* | 6 | 64* | 64 | 84* | 10* | 104* | DNA intercalat=3.1*
O=[N+]([O-])c1cc(O)c2ncccc2c1 | 37* | -51 | 35* | -7 | 3 | 12* | 52*
C=CCN1[C@@H](C)COc2cc(N3CCCC3)ccc2S1(=O)=O | x | x | -7 | x | x | x | x
COc1cc(NC(C)CCCN)c2ncccc2c1 (stereo unspecified) | 90* | -34 | 104* | 98 | 4 | 13* | 81*
COc1ccc(OC)c(NC(=O)Nc2ccc(O)c3ccccc23)c1 | 78* | -96 | 73* | 4 | 1 | 1.2* | -15
CC1=NN(c2ccccc2)C(=O)/C1=C/c1ccc(Cl)cc1 | 85* | x | 89* | 6 | -2 | 3.2* | -27
CCCCCCn1c(=O)n2n(c1=O)C[C@]1(OC(=O)NC3CCCC3)CN(S(=O)(=O)c3ccc(C)cc3)C[C@]1(O)C2 | x | x | 29 | x | x | x | x
NC1=[N+](Cc2ccccc2)C[C@H]2C(=C3CCCC[C@H]3n3c(=O)n(-c4ccccc4)c(=O)n32)N1 | x | x | -7 | x | x | x | x
CC1CCc2c(N3CCC(O)CC3)c(F)cc3c(=O)c(C(=O)O)cn1c23 (stereo unspecified) | x | 4 | -1 | -6 | 1 | x | x

Screens: PubChem, several laboratories
